Assay outcomes: PubChem BioAssay, National Center for Advancing Translational Sciences (NCATS)
Shown are actives, neighbours in structure and some others; about 2.1% of the full set was active somewhere.
ClpP mod: qHTS Assay for Activators of ClpP; ATP-dependent Clp protease proteolytic subunit (Bacillus subtilis (strain 168)), P80244; purified B. subtilis ClpP, FRET peptide cleavage, 20 min; 340,000 compounds, 1.9% hits; Potency, µM (highest dose often 57.5 µM), for inactives: at the highest dose activity change, negative = active; AID 651965, 2013; active = well fitted falling curve with a large enough effect; inconclusive = small, poorly fitted or top-dose-only effect; inactive = no such curve, though single readings can be large or run the other way; note: potency is the fitted concentration of half-maximal effect; the source files actives as falling curves though it sought activators and does not explain the sign; nearly all actives have a fitted effect of over 65% in size
Target sequence (P80244 whole entry, looked up): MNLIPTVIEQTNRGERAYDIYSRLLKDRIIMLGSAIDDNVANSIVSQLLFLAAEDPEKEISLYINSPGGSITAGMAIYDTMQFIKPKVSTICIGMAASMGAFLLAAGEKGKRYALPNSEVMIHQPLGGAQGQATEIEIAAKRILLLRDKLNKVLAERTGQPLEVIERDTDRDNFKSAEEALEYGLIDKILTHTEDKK
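FRET quenching reversal measured ClpP activation: 10 microg/mL B. subtilis ClpP at pH 8 with the FRET-FV decapeptide, read at 430 nm after 320 nm excitation. The 20-min minus 0-min signal was scaled between DMSO/no-enzyme wells and ADEP (5.8 microM final).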
Giardia killer: kills Giardia lamblia | Giardia lamblia trophozoite viability | activity change, % at 7.66 µM, hits read low | 340,000 compounds, 0.15% hits; in the data active = activity change below about -80%; inconclusive = between about -30% and that limit;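 note: parasites exposed to compound for two days anaerobically before the ATP read; % is set by controls: 0 for no effect and ±100 for the full control effect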
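Trophozoite viability was measured as ATP-dependent luminescence, read 15-30 min after reagent addition. Before that, parasites at 100 cells/well were exposed to compounds for 48 h, anaerobically, at 37 deg C.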
p53 reactivator: mutant p53 re-activation in reporter cells; H1299 p53-A138V BP100-luciferase reporter, luminescence, 24 h; Potency, µM (titrated, usually from 92.2 µM), inactives show at the highest dose activity change, positive = activation, hits mostly activators; 320,000 compounds, 0.063% hits; note: potency is the fitted concentration of half-maximal effect; % of control where 0% means no effect; nearly all actives have a fitted effect of over 45% in size
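H1299 (p53-null), stable ts p53-A138V + BP100-Luc; 1000 cells/well, Opti-MEM/10% FBS; cpd 4 pt, 1:5; 24 h, 37 deg C, 5% CO2; detection reagent 10 min RT; luminescence.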
Mito fusion yeast: mitochondrial division inhibition or fusion activation. S. cerevisiae fusion-defective mutant growth rescue, CellTiterGlo 48 h. Potency, µM (titrated, usually from 46.1 µM), for inactives: top-dose growth rescue (activation), usual class: activators. 320,000 compounds, 0.23% hits. AID 485298; note: potency is the fitted concentration of half-maximal effect; % of control where 0% means no effect; nearly all actives have a fitted effect of over 45% in size
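Temperature-sensitive fusion-defective S. cerevisiae (e.g. fzo1-1, mgm1-5) were grown with compound in YPEG medium (3% ethanol, 3% glycerol) for 48 hours at 37C. Growth rescue was measured as viability by CellTiterGlo luminescence after 10 minutes at ambient.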
uPA surface inh: blocks generation of uPA at the cell surface | cell surface uPA generation assay, qHTS | Potency, µM (highest dose often 38.3 µM), for the others: at the top dose activity change, negative = inhibition, hits mostly inhibitors | 330,000 compounds, 0.31% hits | AID 540303; active = well fitted inhibition curve with a large enough effect; inconclusive = small, poorly fitted or top-dose-only effect; inactive = no such curve, though single readings can be large or run the other way; tested in mouse RAW 264.7 cells; note: potency is the fitted concentration of half-maximal effect; % is set by controls: 0 for no effect and ±100 for the full control effect; nearly all actives have a fitted effect of over 55% in size
B2AR arrestin: recruits beta-arrestin to the human beta2-adrenergic receptor; beta-arrestin recruitment to beta2AR, cell-based reporter; AID 492947; P07550; 330,000 compounds, 0.02% hits; Potency, µM (series often up to 46.1 µM), for inactives: at the highest dose activation, hits mostly activators;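 note: potency is the fitted concentration of half-maximal effect; 0% = DMSO controls and full agonism = EC100 isoproterenol or metaproterenol; nearly all actives have a fitted effect of over 65% in size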
Target sequence (P07550 whole entry, looked up): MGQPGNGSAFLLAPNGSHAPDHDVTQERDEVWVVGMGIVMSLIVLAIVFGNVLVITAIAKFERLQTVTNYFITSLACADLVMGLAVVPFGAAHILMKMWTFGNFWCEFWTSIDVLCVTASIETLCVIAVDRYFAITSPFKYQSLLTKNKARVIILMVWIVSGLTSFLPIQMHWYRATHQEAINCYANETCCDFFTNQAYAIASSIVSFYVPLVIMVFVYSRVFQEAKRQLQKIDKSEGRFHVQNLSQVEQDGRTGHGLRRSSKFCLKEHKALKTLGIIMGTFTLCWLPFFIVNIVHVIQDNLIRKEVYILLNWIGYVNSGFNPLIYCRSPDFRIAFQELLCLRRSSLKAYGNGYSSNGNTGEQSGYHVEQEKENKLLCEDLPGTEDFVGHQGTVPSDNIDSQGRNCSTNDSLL
Starred values were filed as active, the others as inactive; ? = inconclusive; nt = no result given. Unless noted, calls come from the whole dose curve; as a rule, active = well fitted curve in the direction sought with a large enough effect; inconclusive = small, poorly fitted or top-dose-only effect, or another doubt; inactive = no such curve, though single readings can be large; an effect the other way counts as inactive or inconclusive.

SMILES | ClpP mod | Giardia killer | p53 reactivator | Mito fusion yeast | uPA surface inh | B2AR arrestin
Cc1ccc(Cl)cc1N1CCN(CCCNc2ncnc3onc(-c4ccc(F)cc4)c23)CC1 | -0.2% | nt | nt | nt | nt | nt
CC1CN(C(=O)N2CCC(C(=O)NCCCc3ccccc3)CC2)c2ccccc2O1 (centres undefined) | 0.3% | nt | nt | nt | nt | nt
COc1cc(NC(=O)CCn2nc(C)c(S(=O)(=O)N3CCCCC3)c2C)cc(OC)c1OC | 1.0% | nt | nt | nt | nt | nt
COc1ccc(-c2cc(C(C)=O)c(C)n2CCC(=O)Nc2ccc(C)c(Cl)c2)cc1 | -0.6% | nt | nt | nt | nt | nt
Cc1cc2c(cc1S(=O)(=O)N1CCN(c3cccc(C)c3C)CC1)OCCN2C | 28.2µM* | -1.4 | nt | 7.0% | -6.3% | -0.7%
O=C(CCn1c(=O)c2ccccc2n(Cc2cccc([N+](=O)[O-])c2)c1=O)N1CCc2ccccc2C1 | 25.1µM* | 10.9 | -3.6% | 17.8% | 0.4% | -0.5%
O=C(Cn1c(-c2cccs2)cc2cc(F)ccc21)NCCCN1CCN(c2ccccc2F)CC1 | 31.6µM* | nt | nt | nt | nt | nt
C/C(Cn1nc([N+](=O)[O-])cc1C)=N\NC(=O)c1ccc(C(C)(C)C)cc1 | 0.7% | -4.6 | 4.9% | 2.2% | -3.8% | 0.0%
CCn1c(SCC(=O)N(C)CC(=O)Nc2cccc(OC)c2)nnc1-c1ccco1 | 28.2µM* | -0.9 | 0.5% | -6.7% | 9.8% | 0.0%
CCS(=O)(=O)Nc1c(C(=O)O)[nH]c2ccccc12 | 22.4µM* | 21.8 | 10.8% | 3.2% | 5.3% | -0.6%
Cn1cc([N+](=O)[O-])c(C(=O)Nc2ccc(-c3nc4ccccc4[nH]3)cc2)n1 | 0.6% | 1.3 | ? | 0.0% | -6.2% | 1.3%
Cc1cccc(C)c1NC(=O)Cn1nc(C)c2sc3ccccc3c2c1=O | 4.3% | nt | nt | nt | nt | nt
O=C(CN1CCCC1)Nc1c2c(nc3ccccc13)N(Cc1ccccc1)CC2 | 14.1µM* | 14.0 | -5.3% | 4.0% | -7.8% | 0.4%
CCN(C(=O)c1cc2c(=O)oc3ccccc3c2s1)c1ccc(C)c(C)c1 | -1.6% | nt | nt | nt | nt | nt
COc1ccc(Br)cc1CN(C)CC(=O)Nc1ccccc1Cl | 28.2µM* | -1.2 | -10.2% | ? | 6.0% | -0.6%
C=CCN1CN(S(=O)(=O)c2cccs2)c2nc3ccccc3nc21 | 25.1µM* | -10.2 | 0.0% | 7.0% | nt | 0.0%
CCCCN(CC)c1nc(-c2ccncc2)nc2ccccc12 | -0.4% | 9.2 | 0.7% | 17.8µM* | -2.3% | -0.1%
O=C1CSC(c2nn(-c3ccccc3)cc2-c2cc3ccccc3oc2=O)N1Cc1ccco1 (centres undefined) | 35.5µM* | 1.8 | -5.8% | 7.3% | -19.8% | -1.0%
O=C(Nc1nc2nccc(-c3ccccc3)n2n1)c1ccc(F)cc1 | 28.2µM* | 10.1 | 0.5% | 2.6% | 3.3% | 2.7%
Cc1sc(N)c(C#N)c1C | 14.1µM* | 20.1 | 4.6% | -1.3% | -5.0% | 0.4%
O=C(OCCN1CCN(c2ncc(C(F)(F)F)cc2Cl)CC1)c1ccc(F)cc1 | 1.9% | 1.9 | 15.4% | 10.0% | 1.3% | -0.1%
Oc1c(C(c2ccccc2F)N2CCN(c3ccccc3F)CC2)sc2nc(-c3ccco3)nn12 (centres undefined) | -3.7% | nt | nt | nt | nt | nt
COCc1nc2sc3c(c2c(=O)[nH]1)CCCC3 | -4.8% | -11.8 | 17.2% | 22.4µM* | -3.2% | -1.6%
CCC(C)(C)NC(=O)C(c1ccccc1F)N(Cc1ccco1)C(=O)Cn1nnc2ccccc21 (centres undefined) | ? | -16.9 | 7.8% | 10µM* | 17.8% | 0.2%
COc1ccc(-c2nc(C#N)c(N3CC(C)OC(C)C3)o2)cc1OC (centres undefined) | 0.708µM* | 11.4 | -2.6% | 0.1% | 4.2% | -0.1%
SMILES | ClpP mod | Giardia killer | p53 reactivator | Mito fusion yeast | uPA surface inh | B2AR arrestin
COc1ccc2c(-c3ccccc3)cc(N3CCOCC3)nc2c1 | 31.6µM* | -11.3 | -17.2% | 8.9% | 3.4% | 0.0%
CN(C)CCNC(=O)/C(=C/c1ccc(-c2ccc(Cl)cc2Cl)o1)NC(=O)c1ccccc1 | -7.1% | 17.6 | -12.3% | -10.7% | 7.5% | -0.4%
COC(=O)N/N=C/c1ccc([N+](=O)[O-])s1 | -1.9% | ? | ? | 26.1% | -10.6% | -1.0%
COc1cc2[nH]c3c(N4CCN(c5ccc(Cl)cc5)CC4)ncnc3c2cc1OC | 25.1µM* | 8.2 | -0.6% | -6.9% | 9.8% | 0.5%
O=C(CC1N=C2c3ccccc3N=C(SCc3cccc(Cl)c3)N2C1=O)NC1CCCCC1 (centres undefined) | 35.5µM* | nt | nt | nt | nt | nt
Cc1ccc(-c2cc3nc(-c4ccccc4)cc(NCCCO)n3n2)cc1 | 4.3% | nt | nt | nt | nt | nt
CCCN1CNc2c(c(=O)[nH]c(=S)n2CCc2cc(OC)ccc2OC)C1 | 2.1% | 0.9 | nt | nt | nt | nt
CCOC(=O)C1=C(C)NC(C)=C(C(=O)OCC)C1c1ccc(Br)o1 | 3.55µM* | -1.6 | -7.4% | ? | 2.2% | 0.5%
CC1CCc2c(sc(NC(=O)Cc3ccccc3)c2C(=O)Nc2ccc(Cl)cc2)C1 (centres undefined) | -18.4% | 2.8 | nt | nt | nt | nt
Cc1ccc2c(c1)[nH]c1c(=O)n(CCN3CCCCC3)cnc12 | ? | 7.0 | 11.8% | 2.0% | -0.2% | -0.3%
Cc1cc([N+](=O)[O-])nn1Cc1ccc(C(=O)N/N=C/c2ccc(F)cc2)cc1 | nt | -8.4 | 2.4% | -3.1% | -8.1% | -0.3%
O=C(CNC(=O)c1ccco1)Nc1cc(Cl)ccc1N1CCOCC1 | 28.2µM* | 4.1 | 4.2% | 6.3% | 8.1% | 0.0%
NC1CCc2ccc([N+](=O)[O-])cc21 (centres undefined) | -0.9% | nt | nt | nt | nt | nt
CN(C(=O)CSc1nc2ccccc2n1CC(=O)N(C)C1CCCCC1)c1ccccc1 | 1.3% | nt | nt | nt | nt | nt
COc1ccc2oc3cc(C)[n+]([O-])c(-c4ccc(Cl)cc4)c3c2c1 | -7.1% | 11.6 | -10.5% | 22.4µM* | 7.7% | 0.0%
Cc1ccc(-c2noc(CCC(=O)Nc3ccc(F)cc3Cl)n2)cc1 | -0.7% | nt | nt | nt | nt | nt
